This is an account of results in the supplement of paper PMC6555819.

The test system of this assay is VDR:RXRa (NR concentration 270 nM, RXRa partner concentration 90 nM). The experiment in a line: PBM binding z-score (relative to random genomic background probes); higher = stronger binding; sequences stand for … in GC…GCGATTGACAGCGTAGAATGAAGG
The procedure:
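Protein-binding microarray (Agilent 4x180K custom design, double-stranded 60-nt probes: 5' GC cap, 34-nt variable region, 24-nt constant primer region; full probe sequence given). Purified or IVT nuclear receptor:RXRα heterodimers (3:1 NR:RXRα, mostly 270:90 nM) or homodimers were incubated for 1 h in PBS with 2% milk and no ligand, then detected with Alexa488 antibodies. Fluorescence from o1-orientation probes (~5 replicates averaged) was converted to z-scores against 500 random hg19 background probes. Variable regions are seed direct-repeat (DR0–DR5) sites, all their single-nucleotide variants and half-site ablations.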
For the sequence AGTCAAAGTTCAGTAGGTAACGTAAGATTCAGCT, the PBM binding z-score is 2.4.
The figure for CCCACTGGGGCAAAGGTTACCATACTCAGTACGA is 1.61; for CCTCGGAGGACAACAGGATGTCAGAGCTGCCAGA it is -0.45.
The figure for TGACTGAGGTTAAAGATCAGGGAACGTGGCGTCG is 1.69.
Next, CAAACTAGGTCACAGAGGTCAAACTCCGTGCGTA: 8.03; GCTCGGGGGACAAGGTCAGAGCTTTGTCCGTAGA: 3.07; CTATGTAGGTTAAGGCGGTCATTCAGTTTGAAAG: 3.84.
Take TCGAGTAGGTTACGGGGGCAATCAGGGATGAAGA: the PBM binding z-score is 3.22.
The figure for CCTACTGGGCCAATAAGGTCATTGATGCCGATAA is 5.29.
Consider CAAGCTAGGTCAAAGGTCAAAGTCGAGCCAACCA, for which the PBM binding z-score is 6.9.
Next, CGAACTAGGTCAAAGGACAGTAAAAGGCGACGTA: 1.55; ATATGTAGGTTACGGTCATTCAGAAAGTAGGGAA: 1.54.
The figure for CCTACTGGGCCATACAGAGGTCATTGATCATATG is 4.09; for CCTACGGGGCCAAGGTCATTGATCAGTCAAAGCA it is 3.52.
The figure for CGAACTGGGTCACCAGGACAGTGAAGAGGTTGGA is 2.13; for CCGAGTAGGTAACGAGGGGGCATTCAGTGCGAAT it is 4.19.
In the case of TCGAGTACGTTACGGGGGCATTCAGGGATGAAGA, the PBM binding z-score amounted to 3.76.
The figure for TCTGCTATGTCAACGATGGTCAGCTAATCTGCTA is -0.405.
CGAACTAGGTCAAAGAACAGTGAAAGGCGACGTA: the PBM binding z-score stood at 0.943.
The figure for CCGAGTAGGTTACGAGGGGACATTCAGTGCGAAT is 2.82.
Next, CTATGAAGGTTAAGGGGGTCATTCAGTTTGAAAG: 7.95; ACTAGTTGTTCAGCTGAGGTCACACACAATTCGG: 4.06.
As to ATATGTAGGTTACCGGGTCATTCAGTTTGCGCAT, the PBM binding z-score was 5.56.
Next, CTTTACGGGTCAAGGTTATAGCACGGGTGGTACG: 3.8; TCGAGTAGGTTACGGGGGCATTCAAGGATGAAGA: 3.74.
Next, CGAAATAGGTCAAAGGACAGTGAAAGGCGACGTA: 2.5; CGTCCAAGGTCAAAGGTCAGGGAAGAGATGACGG: 6.71.
Take CTCGAAAGGTCGTGCTTAGGTGAGTATACCAAAC: the PBM binding z-score came out at 3.36.
In the case of TAGAGTAGGTTACGGGGGCATTCAGGGATGAAGA, the PBM binding z-score came to 4.09.
The figure for CGGAGTAGGTTACGAGGGGGCATTCAGTGCGAAT is 5.44; for AGAATGAGGTTAAGATTAGGGAAACAGAATACAT it is 1.36.
The figure for CGTCCAAGGTCAGTGAGGTCAGTGAATGCCGAGT is 7.42.
CGTCCAAGGTCATAGGAGGTCATTGAAGACAGAT: the PBM binding z-score worked out at 7.27.
Next, TCGAGGAGGTTACGGGGGCATTCAGGGATGAAGA: 5.08; CCGAGTATGTTACGAGGGGGCATTCAGTGCGAAT: 4.06; ATATGTTGGTTAGGGTCATTCAGAAAGTAGGGAA: 4.37.
Next, CGTCCAAGGTCAAGGGCAGTGAAAGAGACTCGAA: 3.68.
The figure for ACTAGTTGGTCAGCTGAGGTCACACAAAATTCGG is 4.79; for CGAACTAGGTCCAAGGACAGTGAAAGGCGACGTA it is -0.332; for TCTTGTAGATCAAAGGTCAAGAAAGCCGAAGCCT it is 4.14.
